The sequences below were run against ASCL1 (assay: pooled miR-30 sensor sort-seq; sequence = guide strand). Conditions: shRNA.

| Sequence | sensor-assay potency score (higher = more potent) |
| --- | --- |
| TTTGCAGCGCATCAGTTCGGGC | -1.5 |
| TTGACCAACTTGACGCGGTTGC | 0.134 |
| TTGCGCTCGCGCTCGTTGCGGC | -0.896 |
| AATACATTAACAACATTTCTAT | -0.252 |
| TAAACCATTTGTACAAAACTTC | -0.297 |
| TTGGTGCTGAAGTACAACTGGT | -0.518 |
| TACTCATCTTCTTGTTGGCCGC | -0.58 |
| TAAGTTTGTAATAAAACAGTAA | -0.00305 |
| TAATACATTAACAACATTTCTA | 0.433 |
| TTTGAGTTTGGACAGTAGCTGC | -0.582 |
| TTGGAGTGCAAAGATACTGTTC | 0.084 |
| TTGAACAGTATTTAATAACATC | -1.14 |
| TTACTCATCTTCTTGTTGGCCG | 0.746 |
| TAAACCAATGTCTACAGCTTAT | -1.49 |
| ATGCTCGTCCAGCAGCTGCTGC | -1.67 |
| TACATTAACAACATTTCTATAA | -1.04 |

What follows are sequences tested against ASF1A in the same assay as above. Conditions: shRNA.

| Sequence | sensor-assay potency score (higher = more potent) |
| --- | --- |
| TAATAAATTCTTGTCCTCGATA | -1.01 |
| TTGAAGCTTAGAAAAGTCTGGT | -0.243 |
| TTACATAATAGCCAACTCTAAT | -1.16 |
| TCTAACATGACATTTAGTGAGT | 0.228 |
| TGAAATACAAACATATGCCTTC | 0.343 |
| TTGGATTACTGCTCTCTGCATC | -0.437 |
| TAACATGACATTTAGTGAGTTT | -0.448 |
| TCGAAGGTGATCTCGAACTGGA | -0.487 |
| TTAGATGCCAAAATATTCCTTT | 0.414 |
| TTTGAAGCTTAGAAAAGTCTGG | 0.13 |
| TAATTTTCCATTCCAAGTCTTC | -0.557 |
| TAAAACAGAGTCTAAAACTTGA | -0.0289 |

Each sequence was assayed against ASNSD1 in the same assay as above. Conditions: shRNA.

| Sequence | sensor-assay potency score (higher = more potent) |
| --- | --- |
| TTTTTCACCAATTCCTCGGGGT | 0.495 |
| TAAATCTTGACTGAAATGCTCA | -0.203 |
| TTCTTCAATAATATTCTCCCTA | 0.32 |
| TTCCATAGAAACACATTGCCTC | 0.13 |
| ATTCTCTTCAGCTTCAACCTTT | 0.221 |
| TTTCTTGACTGCTACACTCAGG | -0.64 |
| TATTAGGACTGTCAGCAGCAGC | -1.12 |
| TAAGATTATATAGTAAGTCCTC | -0.501 |
| TTCTAGAAGAAATTCGACCCAG | -0.284 |
| TAACTCTGTCATCACGACCAAG | -0.98 |

Reference: the OligoGym collection
